A selection: hits, their analogues and other compounds. The true share with any hit is near 9.2%.
NPC1 promoter act = activates the NPC1 promoter; 320,000 tested, 2.4% active; Huh7 NPC1 promoter luciferase reporter, 24 h; Potency, µM (highest dose often 9.22 µM), for inactives: at the highest dose activation, actives largely listed as activators; further: % of control where 0% means no effect; nearly all actives have a fitted effect of over 60% in size
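Luciferase expression driven by the NPC1 promoter was measured in stably transfected Huh7 cells after a 24 h compound incubation, using a luciferase reagent and a luminescence read.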
ELG1 DNA repair = ELG1-dependent DNA repair inhibition; HEK293T ELG1-luciferase reporter, luminescence, 16 h; DNA damage induced by 5-fluorouridine; Potency, µM (titrated, usually from 46.1 µM), inactives show at the highest dose activity change, negative = inhibition, most hits filed as inhibitors; 330,000 tested, 2.3% active; AID 504467; further: on the % scale 0 is the no-effect control and ±100 the full control effect; nearly all actives have a fitted effect of over 55% in size
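Reporter activity after DNA damage by 5-fluorouridine is monitored. Compound-treated cells incubate 16 hr at 37 °C, then ONE-Glo is added for 30 min before luminescence reading.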
FLuc counter = inhibits or activates purified firefly luciferase, miR-21 counter-screen. P08659. purified FLuc, Km substrates, luminescence inhibition. Potency, µM (top dose mostly 57.5 µM), for inactives: at the top dose activity change, negative = inhibition, most hits filed as inhibitors. 360,000 tested, 6.9% active;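 further: plate controls were vehicle for no effect and reference inhibitor for full effect; nearly all actives have a fitted effect of over 55% in size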
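Biochemical qHTS of compounds, final roughly 60 µM downward over six points, against 10 nM purified firefly luciferase using Km concentrations of substrates (10 uM D-luciferin, 10 uM ATP) in Tris acetate pH 7.5 buffer; luminescence output.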
SMN2 splice enh = increases expression of the SMN2 splice variant; HEK293 SMN2-luciferase splicing reporter, luminescence, 30-36 h; Potency, µM (titrated, usually from 46.1 µM), inactives show top-dose activity change, positive = activation, most hits filed as activators; 210,000 tested, 2.8% active; AID 1458; further: % of control where 0% means no effect; nearly all actives have a fitted effect of over 55% in size
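HEK293 cells carry an SMN2 minigene-luciferase reporter in which exon 7 inclusion puts luciferase in frame. Cells were seeded at 2000 cells/well, attached for 10-12 hours, then exposed to compounds for 30-36 hours at 37C before ONE-Glo luminescence.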
Rab9 prom act = activates the Rab9 promoter; Potency, µM (doses to about 9.22 µM), for the others: top-dose activation, negative = inhibition, actives largely listed as activators; 320,000 tested, 2.8% active; AID 485297; Huh7 Rab9 promoter-luciferase reporter, luminescence, 24 h; further: % of control where 0% means no effect; nearly all actives have a fitted effect of over 60% in size
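Cells were plated at 1500 per well in reduced-serum medium with 10% FBS and left 2 h. Compound in DMSO was then added for 24 h at 37 °C. Reporter signal was read by luminescence after 10 min with luciferase detection reagent.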
ELG1 genotoxic = induces genotoxicity in HEK293T cells with luciferase-tagged ELG1; AID 504466; Potency, µM (titrated, usually from 46 µM), for inactives: at the top dose activity change, positive = activation, actives largely listed as activators; HEK293T ELG1-luciferase reporter, luminescence, 16 h; 330,000 tested, 1.3% active; further: % of control where 0% means no effect; nearly all actives have a fitted effect of over 60% in size
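Screening used a luciferase reporter fused to human ELG1 in HEK293T cells. Luminescence was read on a CCD plate imager after 16 hr exposure and 30 min ONE-Glo incubation.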
Numbers without * were called inactive; u = inconclusive; x = no result shown; [ ] = remark or other dose. The call rests on the fitted dose curve; in most records, active means well fitted curve in the direction sought with a large enough effect; inconclusive means small, poorly fitted or top-dose-only effect, or another doubt; inactive means no such curve, though single readings can be large; an effect the other way counts as inactive or inconclusive. Potency means the concentration at half of the fitted maximal effect.

SMILES	NPC1 promoter act	ELG1 DNA repair	FLuc counter	SMN2 splice enh	Rab9 prom act	ELG1 genotoxic
COc1ccc(/C=C/C(=O)Nc2ccc(N3CCOCC3)cc2)cc1	1%	8%	-15%	-29%	-3%	-1%
CC1=NN(c2ccc(Br)cc2)C(=O)/C1=C/c1cccs1	25%	u	7.6µM*	-22%	28%	-3%
CSc1ccccc1NC(=O)C1CC(c2c(F)cccc2Cl)=NO1 (stereo not given)	14%	u	17µM*	x	16%	u
N/C(=N\OC(=O)c1ccncc1)c1cccc([N+](=O)[O-])c1	18%	u	u	x	20%	17%
Cc1ccc(CNC(=O)c2ccc(N3CCC4(CC3)CC(c3ccccc3)=NO4)c(N)c2)cc1	-3%	-4%	0%	x	-8%	15%
Cc1ccc(Nc2nnc(SCC(=O)NC(Cc3c[nH]c4ccccc34)C(=O)O)s2)cc1 (stereo not given)	-2%	18%	19µM*	7%	-3%	4%
O=C(Nc1ccc([N+](=O)[O-])cc1)c1cc2ccccc2nc1Cl	7%	18µM*	-11%	x	3%	-11%
O=C(NCc1nnc(SCC(=O)N2CCN(c3ccccc3)CC2)o1)c1c(F)cccc1Cl	-2%	-8%	-1%	x	1%	-3%
C=Cc1ccc(Cn2c(SCC(=O)N3CCN(c4ccc(F)cc4)CC3)nc3ccccc32)cc1	x	x	3%	-3%	x	x
CCc1ccc(-n2nc(CO)c(C(=O)NCCOC)n2)cc1	x	x	17µM*	-2%	x	x
O=C(N/N=C/c1ccc2ncccc2c1)c1cc(-c2cccs2)nc2ccccc12	-5%	u	u	x	0%	-9%
COc1ccc(C(=O)Sc2ccc(C)cc2)cc1OC	-4%	0%	6.7µM*	17%	-6%	-9%
CC(=O)Nc1ccc(NC(=O)Nc2ccc3c(c2)N(C)C(=O)CS3)cc1	-6%	u	-17%	x	0%	-12%
c1ccc2c(Oc3ccc4c(c3)OCO4)nncc2c1	1.3µM*	u	6µM*	10µM*	0.63µM*	u
Cc1ccc(C(=O)Nc2ccc(N3CCN(S(C)(=O)=O)CC3)cc2)cc1	12%	27%	0%	6%	24%	8%
O=C(COc1ccc2c(c1)OCO2)Nc1nncs1	14%	u	9.5µM*	x	26%	u
COc1ccc(OC)c(-c2csc(NC(=O)c3ccc(OCC4CCCO4)cc3)n2)c1 (stereo not given)	-4%	6.5µM*	1.5µM*	-25%	-25%	-4%
O=C(Nc1ccc2nc(SCC(=O)N3CCCC3)sc2c1)c1ccccc1F	x	x	24µM*	x	x	x
Cc1[nH]n(C(N)=S)c(=O)c1N=Nc1ccc([N+](=O)[O-])cc1Cl	u	0%	9.5µM*	x	30%	1%
COCCN=c1scc(-c2cccs2)n1/N=C(\C)c1ccco1	u	u	9.5µM*	u	2.5µM*	12%
O=C(c1ccncc1)N1CCC2(CC1)CCN(c1ccccc1)CC2	x	x	x	-29%	x	x
COc1cc(SC)ccc1C(=O)Nc1nc2ccccc2[nH]1	-32%	u	0.014µM*	x	-43%	-17%
Cc1ccc(S(=O)(=O)CC(=O)Nc2ncc([N+](=O)[O-])s2)cc1	-1%	-25%	-1%	x	4%	-10%
Nc1ncnc2c1ncn2[C@@H]1O[C@H](CNCc2ccccc2OCc2ccc(Cl)cc2Cl)[C@@H](O)[C@H]1O	x	-13%	x	x	x	-3%
CCCn1nnc(NC(=O)c2ccc(OC)cc2)n1	4µM*	u	21µM*	u	u	18µM*
CC(=O)Nc1cccc(-n2nnc(SCC(=O)c3ccccc3)n2)c1	2.8µM*	u	17µM*	x	3.2µM*	u
Nc1nn(-c2ccccc2)c(N)c1N=Nc1ccccc1F	0.56µM*	u	0.95µM*	3.5µM*	0.45µM*	u
O=C(C1=C(c2ccccc2)C(=O)c2ccccc2C1=O)c1ccccc1	-1%	6.5µM*	5%	-109%	-3%	-11%
